PubChem BioAssay (EPA / NIEHS)
Inconclusive results are not listed. Activity calls are given as the source filed them. How the source made its calls: active means hit-call score of the fitted dose curve at least 0.9, where 1 is the maximum; inconclusive means response in the unintended direction; inactive means score below 0.9.

These compounds were tested on sulfotransferase (SULT2A), SULT2A1 (gene 6822) (assay: CLD_SULT2A_48hr: CellzDirect (CLD) Gene Expression Assay for sulfotransferase (SULT2A) at 48 hours (AID 2283710);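 further: hits raise SULT2A1 transcript above the 0.2% DMSO vehicle baseline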).
Protocol: CLD_48hr is a cell-based, multiplexed-readout assay that uses hepatocyte, a human liver primary cell, with measurements taken at 48 hours after chemical dosing in a 96-well plate.CLD_SULT2A_48hr is one of 16 assay component(s) measured or calculated from the CLD_48hr assay. It is designed to make measurements of mRNA induction, a form of inducible reporter, as detected with chemiluminescence signals by Quantitative Nuclease Protection Assay (qNPA) technology.Data from the assay component CLD_SULT2A_48hr was analyzed at the endpoint, CLD_SULT2A_48hr, in the positive analysis fitting direction relative to DMSO as the negative control and baseline of activity. Using a type of inducible reporter, gain-of-signal activity can be used to understand changes in the reporter gene as they relate to the gene SULT2A1. Furthermore, this assay endpoint can be referred to as a primary readout. To generalize the intended target to other relatable targets, this assay endpoint is annotated to the transferase intended target family, where subfamily is sulfotransferase.
Human hepatocyte cultures were treated daily for two consecutive days with fresh dosing solutions containing appropriate concentrations of the 320 ToxCast chemicals (chemical identities were blinded to CellzDirect and other ToxCast collaborators), vehicle control (0.2% DMSO), and positive control inducers as summarized in Table 1. Due to the large number of treatment groups and chemicals examined, the ToxCast chemicals were divided into two groups (spanning two independent cultures of hepatocytes from separate donor preparations (Hu778: ToxCast plates 1 and 2; Hu776: ToxCast plates 3 and 4). Each preparation of human hepatocyte cultures was treated with respective vehicle control, medium only control, set of six positive controls/reference chemicals for the five hepatic receptor pathways, and a subset of eight of the ToxCast chemicals (indoxacarb, pyrithiobac-sodium, norflurazon, cyhalofop-butyl, methomyl, thiram, acetochlor, and propiconazole). These replicate data, coupled with internal replicates designed within the blinded ToxCast chemical library, provided additional data to evaluate interindividual differences between hepatocyte preparations and their potential impact on chemical profiles.Cell morphology and integrity were evaluated using phase-contrast microscopy as an indicator of hepatocyte cell health (Tyson & Green, 1987). Cultures for each treatment group (i.e., media, vehicle [0.2% DMSO], positive control inducers [multiple concentrations], and the ToxCast chemicals [multiple concentrations]) were observed and cell morphology was assessed relative to vehicle control cultures at each harvest time point (0, 6, 24, or 48 h). […] Images were evaluated at the conclusion of the study to assess changes in cell integrity and account for the effects of chemical exposure on uncharacteristic changes in concentration-dependent gene expression profiles. The results from these determinations of apparent cytotoxicity were annotated (yes/no) alongside the corresponding qNPA data for reference.At the conclusion of each treatment period, hepatocyte cultures (96-well) were washed with 1 volume of HBSS, lysed by addition of 25 ul ArrayPlate lysis buffer (HTG, Tucson, AZ), and 70 ul/well of Denaturation Oil, denatured by incubation at 95C for 10 min, and frozen at approximately -70C until analysis by nuclease protection assay (qNPA) (Roberts et al., 2007). For qNPA analysis, cell lysates were thawed at 50C for approximately 30 min, qNPA probes were added, and samples were incubated at 95C for 10 min to begin the detection process by denaturing the target RNA, dissociating the duplexes and secondary structure hybridization. At the conclusion of the hybridization period, S1 nuclease reagent was added to each sample to digest all nonprotected nucleotides at 50C for 60-90 min. […]

| Compound | outcome | AC50 |
| --- | --- | --- |
| CC(C)(C)C(O)/C(=C\c1ccc(Cl)cc1Cl)n1cncn1 (stereo not drawn) | inactive |  |
| Oc1cc(Cl)ccc1Oc1ccc(Cl)cc1Cl | inactive |  |
| COC(=O)c1ccccc1S(=O)(=O)NC(=O)N(C)c1nc(C)nc(OC)n1 | inactive |  |
| CC1(C)C(C=C(Cl)Cl)C1C(=O)OC(C#N)c1ccc(F)c(Oc2ccccc2)c1 (stereo not drawn) | inactive |  |
| Cc1cc(C)nc(NC(=O)NS(=O)(=O)c2ccccc2C(=O)OC2COC2)n1 | inactive |  |
| CNC(=O)/C=C(\C)OP(=O)(OC)OC | inactive |  |
| O=C(Nc1ccccc1)Nc1cnns1 |  | 6.28 µM (active) |
| O=C(NC(=O)c1c(F)cccc1F)Nc1ccc(OC(F)(F)C(F)OC(F)(F)F)c(Cl)c1 (stereo not drawn) | inactive |  |
| COc1nn(CSP(=S)(OC)OC)c(=O)s1 | inactive |  |
| CNC(=O)Oc1ccccc1OC(C)C | inactive |  |
| Cc1[nH]c(=O)n(C(C)(C)C)c(=O)c1Cl | inactive |  |
| CCCN(CCC)c1c([N+](=O)[O-])cc(C(F)(F)F)cc1[N+](=O)[O-] | inactive |  |
| CCc1ccc(C(=O)NN(C(=O)c2cc(C)cc(C)c2)C(C)(C)C)cc1 | inactive |  |
| COc1cc(OC)nc(NC(=O)NS(=O)(=O)c2cc(NC=O)ccc2C(=O)N(C)C)n1 | inactive |  |
| CCN(CC)C(=O)SCc1ccc(Cl)cc1 | inactive |  |
| COP(=S)(OC)Oc1ccc([N+](=O)[O-])cc1 | inactive |  |
| CCS(=O)(=O)c1cccnc1S(=O)(=O)NC(=O)Nc1nc(OC)cc(OC)n1 | inactive |  |
| CCC(C)(NC(=O)c1cc(Cl)c(C)c(Cl)c1)C(=O)CCl (stereo not drawn) | inactive |  |
| COC(=O)c1ccccc1S(=O)(=O)NC(=O)Nc1nc(C)nc(OC)n1 | inactive |  |

| Compound | outcome | AC50 |
| --- | --- | --- |
| CN1CSC(=S)N(C)C1 | inactive |  |
| N#Cc1c(Cl)c(Cl)c(Cl)c(C#N)c1Cl | inactive |  |
| Oc1ccc(Cl)cc1Cc1ccccc1 | inactive |  |
| CC(C)(C)C(O)C(Oc1ccc(Cl)cc1)n1cncn1 (stereo not drawn) |  | 7.18 µM (active) |
| CCOC1Oc2ccc(OS(C)(=O)=O)cc2C1(C)C (stereo not drawn) | inactive |  |
| O=C(O)CCCOc1ccc(Cl)cc1Cl | inactive |  |
| COP(=O)(OC)OC=C(Cl)Cl | inactive |  |
| O=S1OCC2C(CO1)C1(Cl)C(Cl)=C(Cl)C2(Cl)C1(Cl)Cl (stereo not drawn) | inactive |  |
| C[C@H]1[C@H](c2ccc(Cl)cc2)SC(=O)N1C(=O)NC1CCCCC1 | inactive |  |
| Clc1ccccc1-c1nnc(-c2ccccc2Cl)nn1 | inactive |  |
| O=C(O)C(F)(F)C(F)(F)C(F)(F)C(F)(F)C(F)(F)C(F)(F)C(F)(F)F | inactive |  |
| CC1(c2ccc(Oc3ccccc3)cc2)OC(=O)N(Nc2ccccc2)C1=O (stereo not drawn) |  | 1.89 µM (active) |
| O=S(=O)(O)C(F)(F)C(F)(F)C(F)(F)C(F)(F)C(F)(F)C(F)(F)C(F)(F)C(F)(F)F | inactive |  |
| CC(C)N(C(=O)COc1nnc(C(F)(F)F)s1)c1ccc(F)cc1 | inactive |  |
| O=[N+]([O-])c1c(Cl)c(Cl)c(Cl)c(Cl)c1Cl | inactive |  |
| O=[N+]([O-])/N=C1\NCCN1Cc1ccc(Cl)nc1 | inactive |  |
| CCC(C)(C)C(=O)OC1=C(c2ccc(Cl)cc2Cl)C(=O)OC12CCCCC2 | inactive |  |
| CCC(C)Nc1c([N+](=O)[O-])cc(C(C)(C)C)cc1[N+](=O)[O-] (stereo not drawn) |  | 1.14 µM (active) |
| C#CCN1C(=O)COc2cc(F)c(N3C(=O)C4=C(CCCC4)C3=O)cc21 |  | 3.49 µM (active) |
